Hits are enriched below; roughly 6.1% of the tested compounds scored in any of these assays.
ERG-DNA inh – ERG Ets/DNA interaction inhibition | Potency, µM (doses to about 76.9 µM), for the others: at the highest dose FP activity, negative = inhibition, usual class: inhibitors | 370,000 tested, 0.028% active | fluorescence polarization, His-ERG Ets domain / labelled DNA | AID 624246; active means well fitted inhibition curve with a large enough effect in the polarisation, with a control signal flat; inconclusive means small, poorly fitted or top-dose-only effect, or effect the other way, or a change in a side signal; inactive means no such curve, though single readings can be large or run the other way; the % refers to the polarisation;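 further: polarization taken with two DNA probes labelled with fluorescein and Texas red; potency means the concentration at half of the fitted maximal effect; % of control where 0% means no effect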
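His-tagged ERG Ets domain (1 uM in the protein solution; 300mM KCl, 50mM Tris-HCl, 1mM EDTA, 1mM DTT, pH 7.5) received compound, then a probe mix of 5 nM fluorescein-DNA and 100nM Texas-615-DNA. Fluorescence polarization was read for both dyes.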
D1 PAM – human D1 dopamine receptor positive modulation; P21728; HEK293 TREx D1 cells, calcium flux, dopamine EC20 potentiation; potentiation, % at 10 µM; 360,000 tested, 0.036% active; in the data active means potentiation above about 30%; further: 0% is about no effect
D1 antagonist – blocks dopamine activation of the human D1 receptor. P21728. HEK293 TREx D1 cells, calcium flux, dopamine EC80; active compounds read low. activity change, negative = inhibition, % at 10 µM. 360,000 tested, 3.2% active. AID 504652; in the data active means activity change below about -30%; further: on the % scale 0 is the no-effect control and ±100 the full control effect
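HEK293 T-REx cells expressing inducible, force-coupled D1 receptor; no-wash Ca dye, 30–90 min RT. Cmpd → 180 s read at 1 Hz → EC80 DA → 180 s read.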
DRD3 agonist – agonists of human D3 dopamine receptor; max activation, %; AID 652048; D3R DiscoveRx beta-arrestin cells, luminescence, 90 min; 410,000 tested, 0.58% active; P35462; in the data active means max activation above about 30%; further: 0% is about no effect
Target sequence (P35462 whole entry, looked up): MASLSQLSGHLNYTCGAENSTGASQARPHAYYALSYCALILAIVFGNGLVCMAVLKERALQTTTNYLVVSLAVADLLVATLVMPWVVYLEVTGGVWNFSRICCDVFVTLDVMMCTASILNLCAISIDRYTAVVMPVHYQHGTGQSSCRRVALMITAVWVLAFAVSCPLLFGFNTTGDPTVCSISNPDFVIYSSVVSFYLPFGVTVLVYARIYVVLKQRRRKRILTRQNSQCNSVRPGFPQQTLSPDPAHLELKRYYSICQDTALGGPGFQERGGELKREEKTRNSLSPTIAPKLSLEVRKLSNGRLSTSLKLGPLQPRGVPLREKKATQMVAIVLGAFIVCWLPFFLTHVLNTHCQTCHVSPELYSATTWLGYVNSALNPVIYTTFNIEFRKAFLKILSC
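Cells at 1500/well, incubated overnight, then treated with pinned compounds (dopamine as control) for 90 min at 37 degrees C. DiscoveRx reagent added for 30 - 60 minutes at room temperature; luminescence read.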
DRD3 antagonist – blocks the human D3 dopamine receptor | P35462 | D3R cells, DiscoveRx beta-arrestin luminescence, antagonist mode; active compounds read low | max response, negative = inhibition, % | 360,000 tested, 2.5% active; in the data active means max response below about -50%; inconclusive means no clear call, values can overlap the other calls; further: on the % scale 0 is the no-effect control and ±100 the full control effect
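Cells plated overnight at 1500 cells/well, then exposed to library compounds with dopamine controls for 90 minutes at 37 degrees C. DiscoveRx reagent added for 30–60 minutes at room temperature; luminescence read, quantitative HTS format.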
D1 ag – activates the human D1 dopamine receptor. P21728. 360,000 tested, 1% active. HEK293 T-REx D1 cells, calcium flux, agonist mode. AID 504660. activation, % at 2 µM; in the data active means activation above about 30%; further: 0% is about no effect
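Tetracycline-induced HEK293 TREx D1 cells, force-coupled to calcium signalling, were dye-loaded with a no-wash calcium kit. Compound was pin-added after a 10 s baseline. Fluorescence was read kinetically at 1 cycle/s for 180 s, with calcium rises flagged as agonism.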
* = called active by the depositor; u = inconclusive; x = not tested or not shown.

SMILES	ERG-DNA inh	D1 PAM	D1 antagonist	DRD3 agonist	DRD3 antagonist	D1 ag
CN(C)c1ccc(N=Nc2nccs2)cc1	x	x	x	-13	-82*	x
COc1cc(CNCCO)cc(Cl)c1OCc1ccc(Cl)cc1Cl	2%	8	-3	-9	-29	154*
COc1ccc(C(=O)Nc2ccc3c(c2)C(=O)c2ccccc2C3=O)cc1OC	1%	-1	-9	8	13	1
CC(C)n1c(S(=O)(=O)O)nc2ccccc21	-4%	-7	-34*	2	7	2
Nc1ccn(CC(=O)NCCCc2ccccc2)c(=O)n1	-15%	5	x	-8	-20	0
COc1ccc(NC(=O)CN2CCN(c3ccccc3C)CC2)cc1	-3%	0	3	-14	-26	4
COc1ccc(OCc2n(CC(=O)OC3CC(C)CCC3C(C)C)c3ccccc3[n+]2C)cc1 (stereo not given)	0%	-10	20	-24	u	34*
Cc1noc2ncnc(N3CCN(c4cccc(Cl)c4)CC3)c12	-10%	1	-34*	6	35	4
Cc1cc(C)c(-n2nnnc2SCC(=O)c2cccs2)c(C)c1	13%	-4	-42*	20	1	7
O=C(CSc1nc2ccsc2c(=O)n1NC(=O)c1ccccc1)Nc1nccs1	11%	0	-8	2	-59*	3
c1ccc(CN2CCC(CNc3ncnc4ccccc34)C2)cc1 (stereo not given)	13%	x	x	-16	-64*	x
CC(C)(C)C1CCC(OCC(O)CN2CCN(c3ccccc3)CC2)CC1 (stereo not given)	-12%	5	-1	59*	-20	1
COc1ccc(NS(=O)(=O)c2ccc(C(=O)NCC3(N4CCOCC4)CCCCC3)cc2)cc1	6%	x	x	-6	0	x
CCc1cc(CNC(=O)c2cc(COc3ccc(C)nc3)on2)on1	9%	-4	-7	-5	4	2
O=C(CCC(=O)c1cccs1)NNC(=O)c1ccccc1Cl	-3%	-7	9	8	-4	0
CCn1c(CNc2ccc(F)cc2)nnc1SCC(=O)N1CCCc2ccccc21	-1%	1	-31*	-3	-19	2
O=C(CN1CCC(C(=O)c2ccc(Cl)cc2)CC1)Nc1ccc2c(c1)OCCO2	-4%	-7	-5	-27	-76*	7
N#C/C(=C\c1ccc(C(=O)O)cc1)c1ccccn1	-2%	-2	11	-5	4	-1
COc1ccc(-c2nc(SCCOc3cc(C)ccc3C(C)C)n3[nH]c(=O)cc3n2)cc1	9%	-1	-2	-9	x	2
COC(=O)c1ccc(OC(=O)c2cccnc2)cc1	-2%	-3	-1	2	14	4
CCOc1ccc(NC(=O)Nc2ccc3snnc3c2)cc1	-5%	-4	-39*	4	x	28
Cc1ccn2c(=O)c(C(=O)NCCCN3CCCC3=O)c(O)nc2c1	6%	-7	13	-1	-6	0
CCN(CC)CCNC(=S)Nc1ccc2nc3n(c(=O)c2c1)CCCCC3	-14%	-3	-5	-7	u	3
CCOC(=O)c1oc2ccccc2c1CN1CCN(C(=O)c2ccccc2)CC1	-5%	3	-12	4	20	2
CC(C)(C)n1nnnc1C(c1cccnc1)N(Cc1ccccc1)Cc1ccco1 (stereo not given)	-2%	-4	-10	3	-3	3
SMILES	ERG-DNA inh	D1 PAM	D1 antagonist	DRD3 agonist	DRD3 antagonist	D1 ag
CN1CCN(S(=O)(=O)c2cccc(C(=O)N(C)Cc3cccs3)c2)CC1	1%	x	-46*	-5	0	3
COc1ccc(OC)c(NC(=O)COC(=O)c2ccc(S(=O)(=O)N3CCOCC3)cc2)c1	-8%	14	-51*	0	u	2
CCOc1ccc(NC(=O)c2c(NCc3ccc(C)o3)sc3c2CCCCC3)cc1	1%	-2	2	-11	x	0
CCOCCCNC(=O)c1cnc2sc(N3CCCCCC3)nn2c1=O	-1%	-1	-31*	11	x	0
Cc1ccsc1-c1nc(CN(C)C(C2CC2)C2CC2)c(C)o1	-5%	-6	-6	-5	-19	0
COc1ccc(C2C=CC(=O)CC2)c(OC)c1 (stereo not given)	x	x	x	2	2	x
O=C(NNS(=O)(=O)c1ccccc1)c1ccc(F)cc1	-2%	-9	2	3	-10	2
O=C(Nc1nnc(SCc2ccccc2Cl)s1)C1COc2ccccc2O1 (stereo not given)	4%	1	0	-1	-59*	1
Cc1ccc(NC(=O)CCCc2nc3ccccc3c(=O)[nH]2)c(Cl)c1	-3%	x	12	0	-1	2
N#Cc1cc(C(=O)c2ccccc2OCC(=O)Nc2ccccc2)cn(C2CCCCC2)c1=O	-1%	-4	-8	-2	13	1
C[C@H]1CN([C@@H](C)CO)C(=O)CCCn2cc(nn2)CO[C@@H]1CN(C)S(=O)(=O)c1ccc2c(c1)OCCCO2	x	x	x	-2	8	x
CSc1ccc(Cn2c(C)c(C(=O)NCc3ccco3)sc2=O)cc1	x	x	x	-2	-4	x
COc1ccc(CC2(CO)CCN(C/C=C/c3ccccc3OC)CC2)cc1	-6%	2	22	-26	-93*	0
CC1(c2nnc(-c3ccccc3)o2)CC(c2ccc(Cl)cc2)=NO1 (stereo not given)	-5%	-6	-15	43*	46	2
COc1ccc(S(=O)(=O)NC2CCCCC2)cc1F	-12%	-5	-17	0	1	9
CCC(=O)OCC(=O)c1c(N)n(Cc2ccccc2)c(=O)n(C)c1=O	-1%	1	9	-6	-21	5
COc1ccc(OC)c(NC(=O)c2nc(S(=O)(=O)Cc3ccc(F)cc3)ncc2Cl)c1	-1%	1	-35*	-24	x	4
CCCCSc1nc(C)c(C(C)=O)cc1C#N	-1%	-5	8	-5	-52*	4
CN(c1ccc(F)cc1)S(=O)(=O)c1ccc(Cl)c(C(=O)Nc2ccncc2)c1	7%	-3	-48*	10	15	8
Cn1cnnc1SCC(=O)Nc1ccc(Br)cc1F	6%	-3	1	32*	6	1

High-throughput results from PubChem.
